ELG1 DNA repair – ELG1-dependent DNA repair inhibition. HEK293T ELG1-luciferase reporter, luminescence, 16 h; DNA damage induced by 5-fluorouridine. Potency, µM (titrated, usually from 46.1 µM), without a hit: top-dose activity change, negative = inhibition, usual class: inhibitors. 2.3% of 330,000 active; also: potency is read from the fitted curve at half-maximal effect; nearly all actives have a fitted effect of over 55% in size
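HEK293T cells expressing luciferase-tagged ELG1 (2,000/well) received 5-Fluorouridine plus compound or DMSO for 16 hr at 37 °C. Luciferase was read by ONE-Glo luminescence after 30 min at room temperature.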
TSHR antagonist – antagonists of human thyroid stimulating hormone receptor; TSHR-expressing cells, TSH-stimulated cAMP HTRF, 2 h; active compounds read low; activity change, negative = inhibition, % at 11.5 µM; 0.2% of 330,000 active; AID 504810;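 active = activity change below a set negative limit, meaning inhibition stronger than a set level, cut at about -70% in these data; inconclusive = activity change between two set negative limits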
Target sequence (P16473 whole entry, looked up): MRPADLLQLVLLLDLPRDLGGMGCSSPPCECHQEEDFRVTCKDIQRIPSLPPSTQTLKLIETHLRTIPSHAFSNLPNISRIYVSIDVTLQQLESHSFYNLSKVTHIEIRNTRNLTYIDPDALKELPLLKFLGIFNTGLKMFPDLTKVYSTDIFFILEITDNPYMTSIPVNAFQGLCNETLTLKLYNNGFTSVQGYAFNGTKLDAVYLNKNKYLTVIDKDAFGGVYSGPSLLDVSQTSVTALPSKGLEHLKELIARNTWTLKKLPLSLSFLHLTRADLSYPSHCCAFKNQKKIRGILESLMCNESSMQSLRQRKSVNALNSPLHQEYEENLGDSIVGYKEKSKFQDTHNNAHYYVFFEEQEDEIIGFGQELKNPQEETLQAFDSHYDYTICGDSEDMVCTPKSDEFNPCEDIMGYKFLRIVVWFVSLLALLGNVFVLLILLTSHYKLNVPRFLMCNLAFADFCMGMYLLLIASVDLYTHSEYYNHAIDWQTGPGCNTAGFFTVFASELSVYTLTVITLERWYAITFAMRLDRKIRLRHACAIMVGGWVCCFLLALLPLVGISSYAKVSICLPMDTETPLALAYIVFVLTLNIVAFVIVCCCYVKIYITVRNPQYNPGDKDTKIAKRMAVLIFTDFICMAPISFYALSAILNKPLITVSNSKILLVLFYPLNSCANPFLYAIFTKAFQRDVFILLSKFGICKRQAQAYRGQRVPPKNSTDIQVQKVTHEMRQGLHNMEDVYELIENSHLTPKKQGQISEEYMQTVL
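Inhibition of cAMP made by TSHR-expressing cells under TSH stimulation (4nM final, EC80; 2 h, 37 deg C) is quantified with a one-step lysis HTRF kit, anti-cAMP cryptate versus cAMP-d2.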
Gal4-VP16 FLuc – Gal4-VP16 reporter inhibition counter-screen; 3.5% of 310,000 active; Drosophila S2 Gal4-VP16 UAS-luciferase, luminescence, 20 h; Potency, µM (doses to about 53.6 µM), inactives show at the highest dose activity, negative = inhibition, most hits filed as inhibitors;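 also: Gal4-VP16 expression switched on by copper sulfate through the metallothionein promoter; potency is read from the fitted curve at half-maximal effect; nearly all actives have a fitted effect of over 50% in size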
FBPA coupling cs – coupling enzyme interference in Giardia aldolase counter-screen | coupling enzyme system counterscreen, AmpLite Red fluorescence | activity change, negative = inhibition, % at 58.2 µM, hits read low | 0.67% of 290,000 active | AID 2472; in the data active = activity change below about -30%
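First, compound is pin-transferred into glyceraldehyde-3-phosphate coupling-enzyme reagent at 57.5 uM final and held 10 min at RT. Next, substrate, coupling system and AmpLite Red are added. After 20 min RT, fluorescence (525/598 nm) is read.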
RORg inh – inhibitors of mouse ROR gamma transcriptional activity | Drosophila S2 Gal4-RORgamma UAS-luciferase reporter, 20 h | Potency, µM (titrated, usually from 53.6 µM), for the others: at the top dose activity change, negative = inhibition, actives largely listed as inhibitors | 5.4% of 310,000 active; also: potency is read from the fitted curve at half-maximal effect; nearly all actives have a fitted effect of over 60% in size
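Compounds are pin-transferred onto Drosophila Schneider cells expressing a copper-inducible Gal4–ROR gamma transactivation domain fusion. After 1 hr, copper sulfate is added to 700 uM final; luciferase is read 20 hr later.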
Active calls of the source: *; ? = inconclusive; . = no result given; [ ] = remark or other dose. This is a sample that favours compounds with a hit; in the whole collection about 8% have one here. Unless noted, calls follow the shape of the dose curve; as a rule, active = well fitted curve in the direction sought with a large enough effect; inconclusive = small, poorly fitted or top-dose-only effect, or another doubt; inactive = no such curve, though single readings can be large; an effect the other way counts as inactive or inconclusive. % is scaled to controls: 0 for no effect and ±100 for the full control effect.

SMILES | ELG1 DNA repair | TSHR antagonist | Gal4-VP16 FLuc | FBPA coupling cs | RORg inh
COc1cc2ncnc(Nc3cccc(Br)c3)c2cc1OC | . | . | -6% | -10 | ?
O=C1C2C3C=CC(C3=C3CCCCC3)C2C(=O)N1c1ccccc1 (stereo not given) | -12% | -11 | 2% | 3 | 13µM*
c1ccc(-c2nnc3sc(-c4csc5c4CCCC5)nn23)cc1 | ? | -2 | ? | -1 | 6.3µM*
C#C[C@@]1(O)CC[C@@H]2[C@@H]3CCC4=CC(=O)CC[C@@H]4[C@H]3CC[C@]21C | . | . | -1%[17 µM] | 1 | 4%[16.9 µM]
COc1cc(OC)c(N(C)C(=O)c2cn(C)c(=O)c3cc(OC)c(OC)cc23)cc1Cl | ? | 5 | 6% | 1 | 1%
CN(Cc1ccc(F)cc1)C(=O)c1cccc(S(=O)(=O)N2CCN(c3ccccc3)CC2)c1 | 18µM* | -14 | . | . | .
O=C(Nc1nc(-c2ccccn2)cs1)C1CC(=O)N(c2ccc3c(c2)OCCO3)C1 (stereo not given) | ? | 0 | ? | -1 | 10µM*
CCN(CC(=O)Nc1c(F)cccc1F)C(=O)c1nc2nccc(C)n2n1 | 15% | 8 | . | . | .
COCCn1c(=O)c(CCc2ccccc2)nc2cnc(N3CCN(C)CC3)nc21 | . | . | -6% | 2 | 5%
Cc1cc(=O)n2[nH]c(-c3ccc(C(C)(C)C)cc3)cc2n1 | ? | -8 | 22µM* | 3 | ?
CCN=C1S/C(=C\c2cn(C(C)=O)nc2-c2ccccc2)C(=O)N1CC | ? | -15 | 0% | 1 | -15%
Cc1cccc(NC(=S)N2CCC(c3nc4ccccc4o3)CC2)c1 | -2% | -14 | 8%[10 µM] | -1 | 7.1µM*
O=C(O)/C=C/c1ccc(S(=O)(=O)Nc2ccccc2C(=O)Nc2ccc(F)cc2)cc1 | 11% | -100* | -1% | 11 | 10%
COc1ccc(C(=O)N2CCC3(CC2)CCN(c2cccc(-c4ccccc4)c2)CC3)cc1 | . | . | -10% | 2 | 3%
CCN(CC)C(=O)Cn1cnc2sc(C(=O)N3CCN(c4ccc(OC)cc4)CC3)c(C)c2c1=O | -10% | 1 | 0% | 0 | 14%
CCOc1ccc(NC(=S)NC(C)c2cccs2)cc1 (stereo not given) | -21% | 8 | 5µM* | 3 | 3.2µM*
O=C(CN1CCC(c2nc3ccccc3s2)CC1)NCc1cccs1 | 9.2µM* | . | -19% | 14 | -18%
CCOc1ccccc1/C=N/NC(=O)c1c(C)nc2ccc(Br)cn12 | -11% | -8 | -4% | -45* | -25%
CCn1c(SCC(=O)Nc2cccc(OC)c2)nc2ccccc2c1=O | 23µM* | 4 | -2% | 1 | ?
COc1ccc(CCNC(=O)C2=CCN(S(=O)(=O)c3ccc(F)cc3)CC2)cc1OC | 10% | -1 | 4% | 0 | 13%
c1nnc(NC2=NCCCCC2)s1 | 0% | 2 | 9%[0.365 µM] | 0 | 32%
O=C(/C=C/Nc1ccc(Br)cc1F)c1ccccc1 | ? | -8 | 5.6µM* | 0 | 4µM*
Cc1ccc(C(C)C)c(OCC(=O)Nc2ccc3c(c2)nc(CN2CCCC2)n3C)c1 | 13µM* | -3 | 3% | 1 | ?
COc1ccccc1CCNC(=O)C(=O)NCC1OCCCN1S(=O)(=O)c1cc(C)ccc1C (stereo not given) | 21µM* | -19 | -8% | . | -13%
CCOC(=O)c1c(C)[nH]c(C(C)=NNC(=O)c2cccs2)c1C | ? | 14 | . | . | .
SMILES | ELG1 DNA repair | TSHR antagonist | Gal4-VP16 FLuc | FBPA coupling cs | RORg inh
O=C(N/N=C/c1ccccc1Br)c1ccc(CSc2cccc3cccnc23)cc1 | 21µM* | 1 | 1% | 5 | -1%
COc1cccc(N2CCN(S(=O)(=O)c3ccc4c(c3)NC(=O)C(C)C(=O)N4)CC2)c1 (stereo not given) | 8% | -35 | ? | -1 | ?
COc1cc(/C=N/NC(=O)c2ccc(-c3ccccc3)cc2)cc(OC)c1OC | 16µM* | 10 | -7% | 2 | -36%
COc1ccc(/C=C2\SC(=S)N(CCC(=O)Nc3cccc(O)c3)C2=O)cc1 | ? | -5 | -25% | 0 | ?
O=C(NNc1nc(Nc2ccccc2)nc(N2CCOCC2)n1)Nc1ccc(Cl)cc1 | -7% | -9 | 5.6µM* | 7 | 1.8µM*
CCOc1cc(/C=N/NC(=O)C(=O)N/N=C/c2ccc(O)c(OCC)c2)ccc1O | -3% | 40 | -3% | -1 | ?
CC(=O)c1cccc(NC(=S)N2c3ccccc3CC2C)c1 (stereo not given) | -13% | 2 | 1% | 2 | ?
C=CCn1c(SCC(=O)NC2CCCC2)nc2c([nH]c3ccccc32)c1=O | 1% | 5 | 4% | . | -29%
COc1ccc(Cl)cc1NC(=O)C/C(C)=N/NC(=O)c1ccc(O)cc1 | 0% | 1 | ? | 1 | 8.9µM*
Cc1cccc(NC(=S)NNc2cccc(Cl)c2)c1 | 0% | -5 | ? | -1 | 2µM*
COc1ccc(OCCNC(=O)c2ccccc2OCC(=O)Nc2ccc(NC(C)=O)cc2)cc1 | 16µM* | -15 | -11% | -6 | -5%
COC(=O)c1ccc(C(/C=C/[C@@H](C)C(=O)NCc2cc(C)n(C)n2)NC(=O)OCc2ccccc2)cc1 (stereo not given in full) | . | . | -14% | -2 | 12%
S=C(NCc1ccccc1)NCc1cccc(Cl)c1 | 12% | -5 | ? | . | 10µM*
COc1ccc(-c2noc(C3CCCN(C(=O)c4ccccc4OC)C3)n2)cc1 (stereo not given) | -8% | -18 | 1% | 1 | ?
CCOC(=O)C1(Cc2cccc(Cl)c2)CCCN(C(=O)CCN2CCCC2=O)C1 (stereo not given) | ? | 5 | 25% | . | 10%
COc1ccc2c(Cl)c(C(=O)N/N=C/c3ccc4c(c3)OCO4)sc2c1 | -24% | 19 | 0% | 5 | 1.1µM*
CCNc1nc(NCC)nc(N/N=C/c2ccc(N(C)C)cc2)n1 | 17% | 9 | ? | 3 | 7.9µM*
O=C1CN(CC(=O)N2CCOCC2)c2ccccc2O1 | 23% | 21 | -6% | -64* | 20%
O=C(Nc1ccc(F)cc1)C1CCCN(S(=O)(=O)c2ccc3[nH]c(=O)ccc3c2)C1 (stereo not given) | 13% | -7 | -1% | -3 | -7%
CCN(CC(=O)Nc1ccc(OC)cc1)C(=O)c1ccccc1Sc1ccccc1C#N | -21% | 2 | . | . | .
O=C(Nc1nc2cc3c(cc2s1)OCCO3)C1=COCCO1 | ? | -8 | 2.2µM* | 0 | 1µM*
